# Laboratory results published in PubChem BioAssay (EPA / NIEHS).
# Inconclusive results are not listed. A structure can be active in one record and inactive in another. Active and inactive are the calls of the source. Rule for the calls, unless noted: active = hit-call score of the fitted dose curve at least 0.9, where 1 is the maximum; inactive = score below 0.9.
# Columns and labels:
# [1] = target: human RAR-related Orphan Receptor gamma (RORg), RORC (gene 6097) (UniProt P51449); experiment: ATG_RORg_TRANS: Attagene TRANS-FACTORIAL HepG2 Assay for human RAR-related Orphan Receptor gamma (RORg) (AID 2283011; active = hit-call score of the fitted dose curve at least 0.9, where 1 is the maximum)
# In short: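 Reporter transcripts from a transfected RORg-GAL4 chimera in HepG2 cells were quantified 24 h after dosing by RT-PCR, 6-FAM labelling, HpaI digestion and capillary electrophoresis; increases over DMSO baseline were fitted.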
# [2] = target: Retinoic acid receptor RXR-alpha (Homo sapiens) (UniProt P19793); experiment: ATG_RXRa_TRANS: Attagene TRANS-FACTORIAL HepG2 Assay for human Retinoid X Receptor alpha (RXRa) (AID 2283012; active = hit-call score of the fitted dose curve at least 0.9, where 1 is the maximum)
# In short: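 Transient transfection of human HepG2 with multiple GAL4-UAS reporter constructs; 24 h compound exposure; total RNA isolated, reverse-transcribed, PCR-amplified, 6-FAM labelled, HpaI-cut, resolved by capillary electrophoresis. Positive-direction fit versus DMSO.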
# [3] = target: human Retinoid X Receptor beta (RXRb), RXRB (gene 6257) (UniProt P28702); experiment: ATG_RXRb_TRANS: Attagene TRANS-FACTORIAL HepG2 Assay for human Retinoid X Receptor beta (RXRb) (AID 2283013; active = hit-call score of the fitted dose curve at least 0.9, where 1 is the maximum)
# In short: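 Transfect HepG2 with GAL4-UAS multi-reporter constructs (chimeric NR-Gal4, TRANS format); dose compound 24 h; isolate RNA, RT-PCR, FAM primer extension, HpaI digest; quantify by capillary electrophoresis; positive direction vs DMSO.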
# [4] = read-out: E-selectin (Homo sapiens) (UniProt P16581); experiment: BSK_3C_Eselectin: BioMAP Diversity Plus: 3C Assay for Eselectin Biomarker Activity (AID 2283015); conditions: primary human endothelial cells (HUVEC); actives raise or lower the signal;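 for outcome: cell surface E-selectin protein quantified by ELISA 24 h after dosing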
# In short: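 E-selectin ELISA readout, fitted bidirectionally relative to DMSO, taken 24 h post-dosing in HUVEC cultures of the 3C system. Overt cytotoxicity tracked with sulforhodamine B staining of parallel wells.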
# [5] = read-out: Interleukin-1 alpha (IL1a), IL1A (gene 3552); experiment: BSK_BE3C_IL1a: BioMAP Diversity Plus: BE3C Assay for Interleukin-1 alpha (IL1a) Biomarker Activity (AID 2283016); conditions: primary human bronchial epithelial cells; actives raise or lower the signal
# In short: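 BE3C primary human bronchial epithelium; cpd 24 h; IL-1a by ELISA; bidirectional fit vs DMSO; parallel SRB (0.1% SRB, 10% TCA fix, 560 nm) for cytotoxicity.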
# [6] = read-out: Monocyte Chemoattractant Protein-1 (MCP1), CCL2 (gene 6347); experiment: BSK_3C_MCP1: BioMAP Diversity Plus: 3C Assay for Monocyte Chemoattractant Protein-1 (MCP1) Biomarker Activity (AID 2283017); conditions: primary human endothelial cells (HUVEC); actives raise or lower the signal
# In short: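 MCP-1 was measured by ELISA 24 h after dosing in primary HUVEC 3C cultures and fitted in both directions relative to DMSO; cytotoxicity was checked by SRB total-protein staining in parallel wells.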
# [7] = read-out: Monocyte Chemoattractant Protein-1 (MCP1), CCL2 (gene 6347); experiment: BSK_4H_MCP1: BioMAP Diversity Plus: 4H Assay for Monocyte Chemoattractant Protein-1 (MCP1) Biomarker Activity (AID 2283018); conditions: primary human endothelial cells (HUVEC); actives raise or lower the signal
# In short: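 ELISA read-out of MCP-1 from human vascular endothelial primary cells taken at 24 hours after compound exposure. Activity was fitted in both directions relative to DMSO, which served as negative control.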
# [8] = read-out: Human Leukocyte Antigen - DR isotype (HLADR), HLA-DRA (gene 3122); experiment: BSK_3C_HLADR: BioMAP Diversity Plus: 3C Assay for Human Leukocyte Antigen - DR isotype (HLADR) Biomarker Activity (AID 2283019); conditions: primary human endothelial cells (HUVEC); actives raise or lower the signal;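 for outcome: ELISA of cell-surface HLA-DR on HUVEC 24 h after dosing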
# In short: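 Bidirectional fitting against DMSO was applied to the HLA-DR ELISA signal from human umbilical vein endothelial cells, 24 h post-dose. Cytotoxicity came from parallel SRB total-protein staining; 3C proliferation was counted by SRB at 48 h.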
# [9] = read-out: Interleukin-8 (IL8), CXCL8 (gene 3576); experiment: BSK_3C_IL8: BioMAP Diversity Plus: 3C Assay for Interleukin-8 (IL8) Biomarker Activity (AID 2283020); conditions: primary human endothelial cells (HUVEC); actives raise or lower the signal
# In short: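 ELISA read-out of IL-8 from human umbilical vein endothelium, measured 24 h after chemical dosing. Activity is expressed relative to DMSO negative control, with both increases and decreases fitted.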
# [10] = read-out: Monokine induced gamma interferon (MIG), CXCL9 (gene 4283); experiment: BSK_3C_MIG: BioMAP Diversity Plus: 3C Assay for Monokine induced gamma interferon (MIG) Biomarker Activity (AID 2283021); conditions: primary human endothelial cells (HUVEC); actives raise or lower the signal;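 for AC50: MIG protein level measured by immunoassay in the treated endothelial cultures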
# In short: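 Read-out is ELISA detection of MIG on human umbilical vein endothelial cells, taken 24 h after dosing. Gain or loss of signal was scored relative to DMSO controls using bidirectional curve fitting.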
# [11] = BSK_3C_SRB: Viability Assessment in the BioMAP Diversity Plus: 3C Assay (AID 2283023); conditions: primary human endothelial cells (HUVEC);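 note: fitted both ways against DMSO so a hit may be signal rise or drop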
# In short: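 Cytotoxicity readout in parallel HUVEC 3C cultures: after 24 h compound exposure, cells fixed with 10% TCA, stained with 0.1% SRB and read at 560 nm. Gain or loss relative to DMSO fitted.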
# [12] = read-out: Matrix Metallopeptidase 1 (MMP1), MMP1 (gene 4312); experiment: BSK_BE3C_MMP1: BioMAP Diversity Plus: BE3C Assay for Matrix Metallopeptidase 1 (MMP1) Biomarker Activity (AID 2283024); conditions: primary human bronchial epithelial cells; actives raise or lower the signal
# In short: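 Human bronchial epithelial cells (BE3C system) exposed to compound for 24 h; MMP1 then quantified by ELISA. Activity was fitted in both directions relative to DMSO.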
# [13] = BSK_3C_Vis: BioMAP Diversity Plus: 3C Assay for Morphology Visualization (AID 2283025); conditions: primary human endothelial cells (HUVEC);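 note: fitted both ways so gain or loss versus DMSO counts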;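 for AC50: light microscopy image of cell morphology used as background control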
# In short: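 Chemicals were added to primary human umbilical vein endothelium, cells were incubated 24 h, and morphology was then visualized by light microscopy. Gain or loss of signal was fitted bidirectionally relative to DMSO.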
# [14] = read-out: Pselectin, SELP (gene 6403); experiment: BSK_4H_Pselectin: BioMAP Diversity Plus: 4H Assay for Pselectin Biomarker Activity (AID 2283026); conditions: primary human endothelial cells (HUVEC); actives raise or lower the signal
# In short: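 ELISA read-out of P-selectin on human umbilical vein endothelium after 24 h of dosing. Values derive from bidirectional fitting relative to DMSO. Parallel SRB protein staining flagged overt cytotoxicity.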
# [15] = BSK_4H_SRB: Viability Assessment in the BioMAP Diversity Plus: 4H Assay (AID 2283027); conditions: primary human endothelial cells (HUVEC);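 note: cells exposed to compound for 24 h before staining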;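 for AC50: curves fitted both ways versus DMSO so AC50 may be loss or gain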
# In short: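 Human umbilical vein endothelial cells were dosed with chemical and, after 24 h, fixed with 10% TCA, stained with 0.1% sulforhodamine B, and read at 560 nm to give total protein as a cytotoxicity measure. Bidirectional fitting relative to DMSO control.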
# [16] = BSK_BE3C_SRB: Viability Assessment in the BioMAP Diversity Plus: BE3C Assay (AID 2283028); conditions: primary human bronchial epithelial cells
# In short: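 Cytotoxicity read-out: SRB (0.1%) staining of TCA-fixed (10%) human lung bronchial epithelial cells, absorbance 560 nm, 24 h post-dosing. Curves fitted both directions relative to DMSO.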
# [17] = read-out: Thrombomodulin, THBD (gene 7056); experiment: BSK_3C_Thrombomodulin: BioMAP Diversity Plus: 3C Assay for Thrombomodulin Biomarker Activity (AID 2283029); conditions: primary human endothelial cells (HUVEC); actives raise or lower the signal
# In short: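 Read-out is ELISA of thrombomodulin on human umbilical vein endothelium 24 h after chemical dosing. Gain or loss of signal is scored relative to DMSO. Overt cytotoxicity is checked in parallel cultures by sulforhodamine B staining.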
# [18] = read-out: Urokinase-type plasminogen activator receptor (uPAR), PLAUR (gene 5329); experiment: BSK_4H_uPAR: BioMAP Diversity Plus: 4H Assay for Urokinase-type plasminogen activator receptor (uPAR) Biomarker Activity (AID 2283030); conditions: primary human endothelial cells (HUVEC); actives raise or lower the signal
# In short: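 uPAR level read by ELISA on HUVEC cultures (BioMAP 4H) 24 h post-dosing, analyzed for gain or loss relative to DMSO. Parallel SRB staining assessed overt cytotoxicity.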
# [19] = read-out: Vascular endothelial growth factor receptor 2 (Homo sapiens) (UniProt P35968); experiment: BSK_4H_VEGFRII: BioMAP Diversity Plus: 4H Assay for Vascular endothelial growth factor receptor 2 (VEGFR2) Biomarker Activity (AID 2283031); conditions: primary human endothelial cells (HUVEC); actives raise or lower the signal;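 for AC50: cell-surface VEGFR2 protein level quantified by ELISA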
# In short: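 Measured by ELISA after 24 h of compound treatment: VEGFR2 on primary human umbilical vein endothelial cells, fitted in both directions relative to DMSO. Parallel cultures received SRB staining (560 nm) for overt cytotoxicity.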
# [20] = target: human Vitamin D Receptor (VDR), VDR (gene 7421) (UniProt P11473); experiment: ATG_VDR_TRANS: Attagene TRANS-FACTORIAL HepG2 Assay for human Vitamin D Receptor (VDR) (AID 2283022; active = hit-call score of the fitted dose curve at least 0.9, where 1 is the maximum)
# In short: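 Transactivation by an exogenous VDR-Gal4 chimera in transiently transfected HepG2 cells was measured as reporter transcript level 24 hours after chemical treatment. RT-PCR products were analysed by capillary electrophoresis and fitted in the positive direction relative to DMSO.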
# Retinoic acid receptor RXR-alpha (Homo sapiens), sequence (P19793 whole entry, looked up, the tested form may be a part): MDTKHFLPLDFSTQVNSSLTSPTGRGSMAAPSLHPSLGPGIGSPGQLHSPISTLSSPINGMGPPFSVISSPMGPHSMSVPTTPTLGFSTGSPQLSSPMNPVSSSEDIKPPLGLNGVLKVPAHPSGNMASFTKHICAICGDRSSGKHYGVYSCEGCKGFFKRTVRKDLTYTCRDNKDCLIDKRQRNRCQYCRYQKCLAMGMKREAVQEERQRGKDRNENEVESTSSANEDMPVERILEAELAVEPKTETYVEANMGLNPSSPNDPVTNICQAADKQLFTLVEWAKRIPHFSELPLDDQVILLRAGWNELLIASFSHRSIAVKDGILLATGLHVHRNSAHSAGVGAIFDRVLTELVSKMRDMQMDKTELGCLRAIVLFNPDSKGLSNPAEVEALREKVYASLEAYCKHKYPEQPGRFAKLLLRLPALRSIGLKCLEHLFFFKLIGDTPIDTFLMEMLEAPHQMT
# human RAR-related Orphan Receptor gamma (RORg), RORC (gene 6097), sequence (P51449 whole entry, looked up, the tested form may be a part): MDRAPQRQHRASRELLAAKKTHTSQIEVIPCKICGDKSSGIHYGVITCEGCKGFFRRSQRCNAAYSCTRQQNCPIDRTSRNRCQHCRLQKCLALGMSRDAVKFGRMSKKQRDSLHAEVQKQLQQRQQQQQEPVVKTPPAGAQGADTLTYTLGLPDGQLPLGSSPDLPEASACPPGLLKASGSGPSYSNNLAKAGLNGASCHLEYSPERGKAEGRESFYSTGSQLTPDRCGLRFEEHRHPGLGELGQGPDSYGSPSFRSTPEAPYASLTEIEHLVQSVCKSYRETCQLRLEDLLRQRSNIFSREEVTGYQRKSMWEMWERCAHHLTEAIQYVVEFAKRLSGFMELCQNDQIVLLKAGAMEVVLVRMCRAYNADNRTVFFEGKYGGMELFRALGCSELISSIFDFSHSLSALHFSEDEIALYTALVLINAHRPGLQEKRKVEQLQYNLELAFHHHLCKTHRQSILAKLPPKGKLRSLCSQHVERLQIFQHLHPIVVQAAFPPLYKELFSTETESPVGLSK
# human Vitamin D Receptor (VDR), VDR (gene 7421), sequence (P11473 whole entry, looked up, the tested form may be a part): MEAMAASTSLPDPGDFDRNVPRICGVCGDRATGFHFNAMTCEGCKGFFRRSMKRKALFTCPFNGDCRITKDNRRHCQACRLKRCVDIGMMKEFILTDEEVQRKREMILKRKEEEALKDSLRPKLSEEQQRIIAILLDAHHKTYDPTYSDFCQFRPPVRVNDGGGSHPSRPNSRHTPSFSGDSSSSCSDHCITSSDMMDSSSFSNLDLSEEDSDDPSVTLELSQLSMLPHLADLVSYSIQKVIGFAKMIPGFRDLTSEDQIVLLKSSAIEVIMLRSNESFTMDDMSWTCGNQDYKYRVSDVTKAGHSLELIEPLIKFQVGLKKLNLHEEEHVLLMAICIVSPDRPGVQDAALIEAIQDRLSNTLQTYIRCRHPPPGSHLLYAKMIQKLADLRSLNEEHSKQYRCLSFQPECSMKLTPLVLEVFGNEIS
# human Retinoid X Receptor beta (RXRb), RXRB (gene 6257), sequence (P28702 whole entry, looked up, the tested form may be a part): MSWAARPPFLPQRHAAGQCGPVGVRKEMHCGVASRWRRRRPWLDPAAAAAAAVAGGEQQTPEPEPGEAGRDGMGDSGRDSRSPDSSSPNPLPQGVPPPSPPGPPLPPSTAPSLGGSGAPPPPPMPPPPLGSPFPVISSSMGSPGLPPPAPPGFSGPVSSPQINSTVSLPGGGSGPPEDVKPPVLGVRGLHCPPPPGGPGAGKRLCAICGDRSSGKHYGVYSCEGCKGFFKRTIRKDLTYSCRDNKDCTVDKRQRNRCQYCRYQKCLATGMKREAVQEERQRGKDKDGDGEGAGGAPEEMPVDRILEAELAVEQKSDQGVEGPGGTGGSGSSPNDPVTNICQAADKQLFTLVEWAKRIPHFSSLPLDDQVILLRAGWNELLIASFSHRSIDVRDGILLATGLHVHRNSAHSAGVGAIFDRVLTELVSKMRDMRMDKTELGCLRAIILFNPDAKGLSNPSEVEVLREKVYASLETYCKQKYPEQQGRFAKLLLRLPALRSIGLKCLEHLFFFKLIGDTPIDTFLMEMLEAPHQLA
# E-selectin (Homo sapiens), sequence (P16581 whole entry, looked up): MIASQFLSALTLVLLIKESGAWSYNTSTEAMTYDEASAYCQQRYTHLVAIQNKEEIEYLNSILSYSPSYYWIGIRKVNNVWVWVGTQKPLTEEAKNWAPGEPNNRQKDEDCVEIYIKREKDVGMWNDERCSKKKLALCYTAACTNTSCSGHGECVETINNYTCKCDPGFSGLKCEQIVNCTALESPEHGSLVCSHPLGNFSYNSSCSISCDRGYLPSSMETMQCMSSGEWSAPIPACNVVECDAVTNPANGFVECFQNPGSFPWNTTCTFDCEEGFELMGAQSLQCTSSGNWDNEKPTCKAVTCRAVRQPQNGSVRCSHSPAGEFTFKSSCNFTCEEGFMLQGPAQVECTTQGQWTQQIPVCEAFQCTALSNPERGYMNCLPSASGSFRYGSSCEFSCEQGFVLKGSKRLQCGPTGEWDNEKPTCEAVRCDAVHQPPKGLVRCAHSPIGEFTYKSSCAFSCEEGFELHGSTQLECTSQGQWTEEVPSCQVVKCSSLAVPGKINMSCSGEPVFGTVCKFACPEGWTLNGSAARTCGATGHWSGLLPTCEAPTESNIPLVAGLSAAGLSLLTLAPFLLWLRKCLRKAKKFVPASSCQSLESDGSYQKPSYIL
smiles,measurement,setting,value
CN(C)C(=O)Nc1ccc(Cl)c(Cl)c1,outcome,[1],inactive
same,outcome,[2],inactive
same,outcome,[3],inactive
same,outcome,[4],inactive
same,outcome,[5],inactive
same,outcome,[6],inactive
same,outcome,[7],inactive
same,outcome,[8],inactive
same,outcome,[9],inactive
same,outcome,[10],inactive
same,outcome,[11],inactive
same,outcome,[12],inactive
same,outcome,[13],inactive
same,outcome,[14],inactive
same,outcome,[15],inactive
same,outcome,[16],inactive
same,outcome,[17],inactive
same,outcome,[18],inactive
same,outcome,[19],inactive
OB(O)O,outcome,[1],inactive
same,outcome,[2],inactive
same,outcome,[4],inactive
same,outcome,[5],inactive
same,outcome,[6],inactive
same,outcome,[7],inactive
same,outcome,[8],inactive
same,outcome,[9],inactive
same,outcome,[10],inactive
same,outcome,[20],inactive
same,outcome,[11],inactive
same,outcome,[12],inactive
same,outcome,[13],inactive
same,outcome,[14],inactive
same,outcome,[15],inactive
same,outcome,[16],inactive
same,outcome,[17],inactive
same,outcome,[18],inactive
same,outcome,[19],inactive
S=C(S)NCCNC(=S)S.[Mn+2].[S-]C([S-])=NCCN=C([S-])[S-].[Zn+2],outcome,[1],inactive
same,outcome,[2],inactive
same,AC50,[3],20.4 µM (active)
same,outcome,[3],inactive
same,outcome,[4],inactive
same,outcome,[5],inactive
same,outcome,[6],inactive
same,outcome,[7],inactive
same,AC50,[8],13.3 µM (active) [middle of 4 runs]
same,outcome,[8],inactive
same,outcome,[9],inactive
same,outcome,[10],inactive
same,outcome,[20],inactive
same,outcome,[11],inactive
same,AC50,[12],1.34 µM (active)
same,outcome,[12],inactive
same,outcome,[13],inactive
same,outcome,[14],inactive
same,outcome,[15],inactive
same,outcome,[16],inactive
same,outcome,[17],inactive
same,outcome,[18],inactive
same,outcome,[19],inactive
CCCCC(CC)COC(=O)c1ccccc1C(=O)O (stereo unspecified),outcome,[1],inactive
same,outcome,[2],inactive
same,outcome,[3],inactive
same,outcome,[4],inactive
same,outcome,[5],inactive
same,outcome,[6],inactive
same,outcome,[7],inactive
same,outcome,[8],inactive
same,outcome,[9],inactive
same,outcome,[10],inactive
same,outcome,[11],inactive
same,outcome,[12],inactive
same,outcome,[13],inactive
same,outcome,[14],inactive
same,outcome,[15],inactive
same,outcome,[16],inactive
same,outcome,[17],inactive
same,outcome,[18],inactive
same,outcome,[19],inactive
CCCCOCCOCCOCc1cc2c(cc1CCC)OCO2,outcome,[1],inactive
same,outcome,[2],inactive
same,outcome,[3],inactive
same,outcome,[4],inactive
same,outcome,[5],inactive
same,outcome,[6],inactive
same,outcome,[7],inactive
same,outcome,[8],inactive
same,outcome,[9],inactive
same,outcome,[10],inactive
same,AC50,[11],21 µM (active)
same,outcome,[12],inactive
same,outcome,[13],inactive
same,outcome,[14],inactive
same,outcome,[15],inactive
same,outcome,[16],inactive
same,outcome,[17],inactive
same,outcome,[18],inactive
same,outcome,[19],inactive
CCCCCCC(C)OC(=O)COc1nc(F)c(Cl)c(N)c1Cl (stereo unspecified),AC50,[4],31.4 µM (active)
same,outcome,[5],inactive
same,AC50,[6],30.8 µM (active)
same,AC50,[7],32.3 µM (active)
same,AC50,[8],31.6 µM (active)
same,AC50,[9],36.5 µM (active)
same,AC50,[10],37.7 µM (active)
same,outcome,[20],inactive
same,AC50,[11],30.1 µM (active)
same,outcome,[12],inactive
same,AC50,[13],29.4 µM (active)
same,AC50,[14],30.8 µM (active)
same,AC50,[15],34.5 µM (active)
same,outcome,[16],inactive
same,outcome,[17],inactive
same,AC50,[18],31.2 µM (active)
same,AC50,[19],31.9 µM (active)
